Data published in PubChem BioAssay AID1159580 (chemical genetic matrix, 2015).
Hit rate of the full screen: of about 5,500 compounds, about 2,000 (36%) were called active. Roughly 18% stayed inconclusive and do not appear here. No stated cut-off is given here; in the data, active means normalized growth mostly below about 0.91 (no sharp cut-off); inconclusive means no clear call, values can overlap the other calls; inactive means mostly above about 0.92. Some of the results follow.

Test: chemical genetic growth profiling, strain panel (AID 1159580);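 further: tested at 20 µM; growth read once vehicle control cultures reached saturation at 30 °C; 1 = growth at the plate median or of vehicle wells; lower values mean less growth of the strain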
Conditions: growth OD
[1] = S. cerevisiae deletion strains, locus YAL013W, strain DEP1, hits give low values
[2] = S. cerevisiae deletion strains, locus YBR021W, strain FUR4, hits give low values
[3] = S. cerevisiae deletion strains, locus YBR229C, strain ROT2, hits give low values
[4] = S. cerevisiae deletion strains, locus YCL029C, strain bik1, hits give low values
[5] = S. cerevisiae deletion strains, locus YDL035C, strain GPR1, hits give low values
[6] = S. cerevisiae deletion strains, locus YDL074C, strain BRE1, hits give low values
[7] = S. cerevisiae deletion strains, locus YDL101C, strain DUN1, hits give low values
[8] = S. cerevisiae deletion strains, locus YDL134C, strain PPH21, hits give low values
[9] = S. cerevisiae deletion strains, locus YDL185W, strain tfp1, hits give low values
[10] = S. cerevisiae deletion strains, locus YDL192W, strain arf1, hits give low values
[11] = S. cerevisiae deletion strains, locus YDR101C, strain arx1, hits give low values
[12] = S. cerevisiae deletion strains, locus YDR150W, strain NUM1, hits give low values
[13] = S. cerevisiae deletion strains, locus YDR162C, strain NBP2, hits give low values
[14] = S. cerevisiae deletion strains, locus YDR318W, strain mcm21, hits give low values
[15] = S. cerevisiae deletion strains, locus YDR388W, hits give low values
[16] = S. cerevisiae deletion strains, locus YDR502C, strain sam2, hits give low values
[17] = S. cerevisiae deletion strains, locus YEL061C, strain CIN8, hits give low values
[18] = S. cerevisiae deletion strains, locus YER110C, hits give low values
[19] = S. cerevisiae deletion strains, locus YER155C, strain BEM2, hits give low values
[20] = S. cerevisiae deletion strains, locus YER167W, strain BCK2, hits give low values
[21] = S. cerevisiae deletion strains, locus YGL078C, strain dbp3, hits give low values
[22] = S. cerevisiae deletion strains, locus YGL086W, strain mad1, hits give low values
[23] = S. cerevisiae deletion strains, locus YGL248W, strain PDE1, hits give low values
[24] = S. cerevisiae deletion strains, locus YGR078C, strain PAC10, hits give low values
[25] = S. cerevisiae deletion strains, locus YGR135W, strain pre9, hits give low values
[26] = S. cerevisiae deletion strains, locus YGR229C, strain SMI1, hits give low values
[27] = S. cerevisiae deletion strains, locus YGR252W, strain gcn5, hits give low values
[28] = S. cerevisiae deletion strains, locus YHR030C, strain SLT2, hits give low values
[29] = S. cerevisiae deletion strains, locus YHR079C, strain IRE1 (second series), hits give low values
[30] = S. cerevisiae deletion strains, locus YHR094C, strain hxt1, hits give low values
[31] = S. cerevisiae deletion strains, locus YHR129C, strain ARP1, hits give low values
[32] = S. cerevisiae deletion strains, locus YHR200W, strain rpn10, hits give low values
[33] = S. cerevisiae deletion strains, locus YIL066C, strain RNR3, hits give low values
[34] = S. cerevisiae deletion strains, locus YIL073C, strain SPO22, hits give low values
[35] = S. cerevisiae deletion strains, locus YIL125W, strain kgd1, hits give low values
[36] = S. cerevisiae deletion strains, locus YIR030C, strain dcg1, hits give low values
[37] = S. cerevisiae deletion strains, locus YJL095W, strain BCK1, hits give low values
[38] = S. cerevisiae deletion strains, locus YJL134W, strain LCB3, hits give low values
[39] = S. cerevisiae deletion strains, locus YJL168C, strain set2, hits give low values
[40] = S. cerevisiae deletion strains, locus YJL187C, strain SWE1 (second series), hits give low values
[41] = S. cerevisiae deletion strains, locus YJR043C, strain POL32, hits give low values
[42] = S. cerevisiae deletion strains, locus YJR075W, strain HOC1, hits give low values
[43] = S. cerevisiae deletion strains, locus YKL009W, strain mrt4, hits give low values
[44] = S. cerevisiae deletion strains, locus YKL068W, hits give low values
[45] = S. cerevisiae deletion strains, locus YKL085W, strain MDH1 (second series), hits give low values
[46] = S. cerevisiae deletion strains, locus YKL085W, strain MDH1, hits give low values
[47] = S. cerevisiae deletion strains, locus YKL190W, strain CNB1, hits give low values
[48] = S. cerevisiae deletion strains, locus YKR001C, strain vps1, hits give low values
[49] = S. cerevisiae deletion strains, locus YLR039C, strain RIC1, hits give low values
[50] = S. cerevisiae deletion strains, locus YLR058C, strain SHM2, hits give low values
[51] = S. cerevisiae deletion strains, locus YLR102C, strain apc9, hits give low values
[52] = S. cerevisiae deletion strains, locus YLR262C, strain YPT6, hits give low values
[53] = S. cerevisiae deletion strains, locus YLR268W, strain sec22, hits give low values
[54] = S. cerevisiae deletion strains, locus YLR330W, strain CHS5, hits give low values
[55] = S. cerevisiae deletion strains, locus YLR342W, strain FKS1 (second series), hits give low values
[56] = S. cerevisiae deletion strains, locus YLR371W, strain rom2, hits give low values
[57] = S. cerevisiae deletion strains, locus YLR418C, strain cdc73, hits give low values
[58] = S. cerevisiae deletion strains, locus YML016C, strain PPZ1, hits give low values
[59] = S. cerevisiae deletion strains, locus YML032C, strain rad52, hits give low values
[60] = S. cerevisiae deletion strains, locus YML124C, strain tub3, hits give low values
[61] = S. cerevisiae deletion strains, locus YMR078C, strain ctf18, hits give low values
[62] = S. cerevisiae deletion strains, locus YMR223W, strain ubp8, hits give low values
[63] = S. cerevisiae deletion strains, locus YMR263W, strain SAP30, hits give low values
[64] = S. cerevisiae deletion strains, locus YMR307W, strain GAS1, hits give low values
[65] = S. cerevisiae deletion strains, locus YNL067W, strain RPL9B, hits give low values
[66] = S. cerevisiae deletion strains, locus YNL128W, strain TEP1, hits give low values
[67] = S. cerevisiae deletion strains, locus YNL153C, strain GIM3, hits give low values
[68] = S. cerevisiae deletion strains, locus YNL233W, strain BNI4, hits give low values
[69] = S. cerevisiae deletion strains, locus YNL250W, strain rad50, hits give low values
[70] = S. cerevisiae deletion strains, locus YNL271C, strain bni1, hits give low values
[71] = S. cerevisiae deletion strains, locus YNL298W, strain CLA4, hits give low values
[72] = S. cerevisiae deletion strains, locus YNL307C, strain MCK1, hits give low values
[73] = S. cerevisiae deletion strains, locus YNL322C, strain KRE1, hits give low values
[74] = S. cerevisiae deletion strains, locus YNR052C, strain pop2, hits give low values
[75] = S. cerevisiae deletion strains, locus YOL006C, strain TOP1, hits give low values
[76] = S. cerevisiae deletion strains, locus YOL012C, strain htz1
[77] = S. cerevisiae deletion strains, locus YOL147C, strain pex11, hits give low values
[78] = S. cerevisiae deletion strains, locus YOR061W, strain CKA2, hits give low values
[79] = S. cerevisiae deletion strains, locus YOR069W, strain VPS5, hits give low values
[80] = S. cerevisiae deletion strains, locus YOR136W, strain idh2, hits give low values
[81] = S. cerevisiae deletion strains, locus YOR144C, strain elg1, hits give low values
[82] = S. cerevisiae deletion strains, locus YOR184W, strain ser1, hits give low values
[83] = S. cerevisiae deletion strains, locus YOR316C, strain cot1, hits give low values
[84] = S. cerevisiae deletion strains, locus YPL055C, strain LGE1, hits give low values
[85] = S. cerevisiae deletion strains, locus YPL241C, strain CIN2, hits give low values
[86] = S. cerevisiae deletion strains, locus YPR119W, strain clb2, hits give low values
[87] = S. cerevisiae deletion strains, locus YPR141C, strain kar3, hits give low values
[88] = S. cerevisiae deletion strains, locus YPR163C, strain tif3, hits give low values
[89] = S. cerevisiae deletion strains, locus YPR167C, strain met16, hits give low values
[90] = S. cerevisiae deletion strains, strain wtn01, hits give low values
[91] = S. cerevisiae strains, strain wild type, hits give low values

Measured: normalized growth

CCOP(=S)(OCC)SCSCC
inactive: [1] 1 | [2] 0.979 | [3] 1 | [4] 1 | [5] 0.986 | [6] 0.963 | [7] 1 | [8] 0.998 | [9] 1.01 | [10] 1 | [11] 0.993 | [12] 0.994 | [13] 0.969 | [14] 1.01 | [15] 1 | [16] 1 | [17] 1.01 | [18] 1 | [19] 1 | [20] 1 | [21] 1 | [22] 0.998 | [23] 1 | [24] 0.99 | [25] 1.01 | [26] 0.998 | [27] 0.993 | [28] 1 | [29] 1.01 | [30] 0.997 | [31] 1.01 | [32] 1.01 | [33] 1.01 | [34] 1.06 | [35] 1 | [36] 1.01 | [37] 0.993 | [38] 1 | [39] 1.01 | [40] 1.01 | [41] 1.01 | [42] 1 | [43] 1.01 | [44] 1.01 | [45] 1 | [46] 1 | [47] 1.01 | [48] 0.998 | [49] 1.01 | [50] 1.01 | [51] 1.02 | [52] 0.953 | [53] 0.991 | [54] 0.999 | [55] 1.03 | [56] 1.02 | [57] 0.943 | [58] 1 | [59] 1 | [60] 1.01 | [61] 1 | [62] 1.01 | [63] 0.952 | [64] 1.02 | [65] 0.988 | [66] 1 | [67] 1 | [68] 1 | [69] 1.01 | [70] 1 | [71] 1.02 | [72] 1 | [73] 1.01 | [74] 1.01 | [75] 0.985 | [76] 0.793 | [77] 1 | [78] 0.994 | [79] 1 | [80] 1 | [81] 0.996 | [82] 1.01 | [83] 1 | [84] 0.974 | [85] 0.998 | [86] 0.997 | [87] 1.01 | [88] 1.01 | [89] 1.01 | [90] 1.01 | [91] 1.01

CCOP(=S)(OCC)SCCSCC
inactive: [1] 0.992 | [2] 1 | [3] 0.955 | [4] 0.977 | [5] 0.964 | [6] 0.896 | [7] 0.977 | [8] 0.983 | [9] 0.956 | [10] 0.981 | [11] 0.991 | [12] 0.975 | [13] 0.967 | [14] 0.97 | [15] 0.984 | [16] 0.986 | [17] 0.983 | [18] 0.985 | [19] 0.989 | [20] 0.992 | [21] 0.996 | [22] 0.991 | [23] 0.972 | [24] 0.965 | [25] 0.982 | [26] 0.968 | [27] 0.992 | [28] 0.992 | [29] 0.997 | [30] 0.991 | [31] 0.976 | [32] 0.994 | [33] 0.977 | [34] 0.982 | [35] 0.975 | [36] 0.996 | [37] 0.97 | [38] 0.98 | [39] 0.992 | [40] 0.979 | [41] 0.991 | [42] 0.961 | [43] 0.944 | [44] 0.977 | [45] 0.979 | [46] 0.979 | [47] 0.964 | [48] 0.976 | [49] 0.937 | [50] 0.972 | [51] 0.988 | [52] 0.878 | [53] 0.975 | [54] 0.974 | [55] 1.03 | [56] 0.999 | [57] 0.947 | [58] 0.982 | [59] 0.99 | [60] 0.995 | [61] 0.978 | [62] 0.992 | [63] 0.975 | [64] 1.04 | [65] 0.972 | [66] 0.945 | [67] 0.978 | [68] 0.99 | [69] 0.979 | [70] 0.994 | [71] 0.982 | [72] 0.993 | [73] 0.976 | [74] 0.998 | [75] 0.846 | [76] 0.792 | [77] 0.991 | [78] 0.96 | [79] 0.997 | [80] 0.995 | [81] 0.99 | [82] 0.956 | [83] 0.973 | [84] 0.949 | [85] 0.976 | [86] 0.99 | [87] 0.968 | [88] 0.999 | [89] 0.988 | [90] 0.995 | [91] 0.979
